Shown are actives, neighbours in structure and some others; about 1.8% of the full set was active somewhere.
CendR NRP1 mod = NRP-1/CendR interaction modulation | O14786 | FAM-RPARPAR peptide binding to NRP-1, fluorescence polarization | inhibition, % at 25 µM | 360,000 tested, 0.85% active | AID 602438;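 active = inhibition or corrected inhibition above about 18%, plus a signal ratio from 0.5 to 1.5, limit read from the data, passing the limit was not always enough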
Target sequence (O14786 whole entry, looked up): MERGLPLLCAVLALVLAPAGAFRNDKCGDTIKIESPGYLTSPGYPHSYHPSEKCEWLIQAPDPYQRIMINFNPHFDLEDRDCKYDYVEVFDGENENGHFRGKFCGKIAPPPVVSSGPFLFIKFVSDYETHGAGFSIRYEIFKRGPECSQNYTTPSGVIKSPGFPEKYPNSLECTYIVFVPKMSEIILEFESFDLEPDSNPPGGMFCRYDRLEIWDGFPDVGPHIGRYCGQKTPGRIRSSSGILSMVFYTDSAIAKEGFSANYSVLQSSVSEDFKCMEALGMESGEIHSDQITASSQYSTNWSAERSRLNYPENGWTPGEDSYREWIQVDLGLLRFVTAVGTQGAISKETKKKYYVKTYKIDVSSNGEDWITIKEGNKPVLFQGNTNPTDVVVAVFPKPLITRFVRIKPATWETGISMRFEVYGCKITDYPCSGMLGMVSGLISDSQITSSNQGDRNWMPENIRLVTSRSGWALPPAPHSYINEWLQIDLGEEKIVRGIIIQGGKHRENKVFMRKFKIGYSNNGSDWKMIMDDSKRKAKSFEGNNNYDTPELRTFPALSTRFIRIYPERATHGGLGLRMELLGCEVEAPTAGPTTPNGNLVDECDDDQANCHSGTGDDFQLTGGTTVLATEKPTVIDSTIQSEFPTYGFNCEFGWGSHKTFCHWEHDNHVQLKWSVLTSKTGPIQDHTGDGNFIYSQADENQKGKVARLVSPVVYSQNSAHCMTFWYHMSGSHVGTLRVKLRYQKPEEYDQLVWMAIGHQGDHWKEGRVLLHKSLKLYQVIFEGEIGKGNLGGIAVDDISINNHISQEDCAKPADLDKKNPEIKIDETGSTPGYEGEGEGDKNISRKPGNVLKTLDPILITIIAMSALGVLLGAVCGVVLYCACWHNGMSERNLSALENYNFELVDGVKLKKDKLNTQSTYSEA
ABCB6 inh 2 = blocks the human ABCB6 transporter; Q9NP58; K562-ABCB6 porphyrin accumulation, flow cytometry, 1 h; hits give low values; fluorescence ratio to DMSO, % at 10 µM; 360,000 tested, 0.19% active;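 active = fluorescence ratio to DMSO below 75%, the collection mean minus 3 SD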;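 also: signal is porphyrin accumulated inside mitochondria; 100% equals median channel fluorescence of DMSO control wells; lower ratio means ABCB6 inhibition with less porphyrin fluorescence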
GSIS activator = primary screen for activators of insulin secretion dependent on glucose, INS-1E cells, GLuc reporter luminescence | INS-1E GLuc reporter insulin secretion, 2-3 h | activation, % at 16.6 µM | 370,000 tested, 0.61% active | AID 743287;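 active = lowest replicate activation of at least 40%, so every replicate reaches that level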;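 also: 0% = median of neutral control wells and 100% = median of IBMX positive control wells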
ARNT-TACC3 inh = disrupts binding between human ARNT and TACC3; Q9Y6A5; AlphaScreen His-ARNT PAS-B/GST-TACC3 binding, luminescence; TACC3 fragment carries E629A point mutation; inhibition, % at 9.99 µM; 390,000 tested, 0.66% active;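 active = mean inhibition of replicates at least 50% and at least half of replicates each reaching 50%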;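 also: 0% = complete ARNT plus TACC3 wells and 100% = ARNT alone without TACC3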
hiPSC survival = enhancers of human iPSC single-cell survival. hiPSC single-cell survival, ATPlite luminescence; 100% = ROCK inhibitor wells, 0% = DMSO. survival enhancement, % at 20 µM. 360,000 tested, 0.044% active. AID 602274; in the data active = survival enhancement above about 18%;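 also: cells exposed to compounds for 16 hours before the ATP read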
Numbers without * were called inactive; . = not tested or not shown.

SMILES	CendR NRP1 mod	ABCB6 inh 2	GSIS activator	ARNT-TACC3 inh	hiPSC survival
COC(=O)[C@]12C[C@H](CC(=O)NCCc3ccccc3OC)C(=O)N(CCC3=CCCCC3)C1=C[C@H](C(C)(C)C)O[C@@H]2C	.	.	40.9*	.	.
Cc1noc(C)c1S(=O)(=O)Nc1ccc(C(C)C)cc1	17.6*	98.0	-16.7	-2.7	0.6
CN1N=C(/C=C/c2ccccc2)CCC1=O	8.7	91.0	1.5	-3.0	-0.3
CO[C@@H]1CN(C)C(=O)c2ccc(NC(=O)C3CC3)cc2OC[C@@H](C)N(C(=O)CN(C)C)C[C@@H]1C	.	.	-3.8	-3.0	.
COc1cccc(S(=O)(=O)N2CC3(CN(C(=O)Nc4cccc(F)c4)[C@@H](CO)c4[nH]c5cc(OC)ccc5c43)C2)c1	.	.	0.1	.	.
C=CCN(c1ccccc1Cl)S(=O)(=O)c1cccc(C(=O)OCC(=O)N(C)C2CCS(=O)(=O)C2)c1 (centres undefined)	-3.3	69.0*	-14.7	-1.9	1.0
CC(=O)Nc1ccc(-n2cnnn2)cc1	6.1	95.0	.	-3.4	-1.8
Oc1ccc(C=NNC(=S)Nc2ccc(F)cc2)c(O)c1	-10.3	98.0	4.5	64.9*	-0.2
CN1C[C@@H]2C(c3ccc(Cl)nc3)C3(c4ccccc4)CC2(C3)[C@H]1c1ccccc1 (some centres undefined)	23.3*	93.0	-21.0	0.3	-2.4
CCCCCCc1cc2cc(C(=O)Nc3ccc(OC)cc3)c(=O)oc2cc1O	7.0	100.0	15.8	-3.1	0.0
CC(=O)NCCc1nc2ccccc2n1CCOc1cccc(C)c1	-1.4	94.0	58.9*	-13.4	1.3
CO[C@@H]1CN(C)C(=O)c2ccc(NC(=O)Nc3cc(F)ccc3F)cc2OC[C@@H](C)N(C(=O)c2cnccn2)C[C@@H]1C	.	.	0.8	.	.
CCCCCCc1cc2cc(C(=O)Nc3cccc(OC)c3)c(=O)oc2cc1O	-2.1	87.0	68.4*	-0.4	2.6
CN(C)CC(=O)N1[C@@H](C#N)[C@H](c2ccccc2-c2ccccc2F)[C@@H]1CO	.	.	-9.3	.	.
COc1ccc(Cl)cc1NC(=O)CCc1nc(-c2ccccc2F)no1	46.2*	133.0	11.9	-7.8	-0.2
C[C@@H]1CN([C@H](C)CO)C(=O)c2cc(NS(C)(=O)=O)ccc2O[C@H]1CN(C)Cc1ccc(C(=O)Nc2ccccc2N)cc1	.	.	14.7	1.6	.
COc1ccc(S(=O)(=O)N(C)C[C@@H]2Oc3c(NS(=O)(=O)c4ccc(C)cc4)cccc3C(=O)N([C@H](C)CO)C[C@H]2C)cc1	.	.	1.0	.	.
Cc1ccc(Nc2cc(C)nn2-c2nc(C)cc(C)n2)cc1	2.8	91.0	.	-0.7	-1.5
COc1cc2c(cc1NC(=O)c1ccc(C)c([N+](=O)[O-])c1)oc1ccccc12	9.3	98.0	53.3*	0.2	-1.7
COc1cc(C2CC(=O)NC(SCC(=O)Nc3ccccc3C)=C2C#N)ccc1O (centres undefined)	-2.8	89.0	.	67.8*	-2.7
CCOC(=O)[C@@H]1[C@H]2COc3ccccc3[C@@H]2N2C(=O)N(c3ccc(Cl)cc3)C(=O)[C@]12C	30.2*	97.0	.	-0.4	-1.9
COc1cccc(NC(=O)C[C@H]2CC[C@H]3[C@@H](COc4ccc(NC(=O)C5CCOCC5)cc4C(=O)N3C)O2)c1	.	.	-2.5	-5.2	.
COc1ccc(-c2cn(CC[C@@H]3CC[C@@H](N)[C@H](CO)O3)nn2)cc1	.	.	4.9	4.9	.
COc1ccc(/C=C/C(=O)NCC(=O)N/N=C/c2cccnc2)cc1	-6.4	105.0	-0.7	-1.1	3.1
CC(C)c1ccc2c(c1)C1(NN=C(c3ccccc3)S1)C(=O)N2 (centres undefined)	10.6	121.0	.	49.5*	-4.4
COCC(=O)N/N=C\c1ccccc1OC/C=C/c1ccccc1	-8.4	89.0	2.6	6.3	-0.2
O=C(N/N=C/c1cc([N+](=O)[O-])ccc1O)C(O)(c1ccccc1)c1ccccc1	-2.4	95.0	-29.4	48.7*	-0.8
C/C=C/c1ccc([C@H]2[C@@H](CO)N(C(=O)CN(C)C)[C@@H]2CNC(=O)CC)cc1	.	.	13.4	.	.

Screening results: PubChem BioAssay, several laboratories
